Abeta yeast res: A-beta toxicity reversal in yeast; yeast expressing A-beta42, growth rescue, OD600, 48 h; response scale: 0% DMSO, 100% iron-clioquinol control; Potency, µM (series often up to 46.1 µM), usual class: activators; actives 0.063% (n = 410,000); AID 1347071; note: potency is the fitted concentration of half-maximal effect; nearly all actives have a fitted effect of over 55% in size
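Yeast A-beta toxicity model in growth medium with pinned compounds, 48 h at 30 C; growth read as absorbance at 600 nm. Normalized to FeCl3/clioquinol equimolar mix (positive) and DMSO (negative).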
aSyn yeast inh: rescues yeast growth from alpha-synuclein toxicity; Yeast expressing alpha-synuclein, growth rescue, BacTiter-Glo, 24 h; Potency, µM (highest dose often 46.1 µM), without a hit: at the highest dose growth rescue (activation), actives largely listed as activators; actives 0.14% (n = 370,000); AID 652106; note: potency is the fitted concentration of half-maximal effect; % of control where 0% means no effect; nearly all actives have a fitted effect of over 65% in size
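Readout is rescue of growth in alpha-synuclein-expressing yeast, so inhibitors of toxicity appear as activators. Growth after 24 hr at 30 deg C in galactose medium is quantified by luminescence.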
FUS yeast rescue: rescues growth of FUS-expressing yeast; AID 1347120; actives 0.24% (n = 390,000); Potency, µM (highest dose often 76.6 µM), hits mostly activators; S. cerevisiae FUS-expressing, growth rescue, OD600, 24 h;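 note: potency is the fitted concentration of half-maximal effect; plate controls were DMSO vehicle for no effect and reference control for full effect; nearly all actives have a fitted effect of over 55% in size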
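S. cerevisiae expressing FUS from galactose induction served as the toxicity model. Growth after 24hr at 30C, read as absorbance at 600 nm, indicates suppression of toxicity; compounds dosed at several concentrations.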
TDP43 rescue: inhibitors of TDP-43 toxicity in yeast. TDP-43 expressing yeast growth rescue, BacTiter-Glo, 24 h. Potency, µM (doses to about 46.1 µM), for the others: top-dose growth rescue (activation), most hits filed as activators. actives 1.8% (n = 410,000). AID 652104; note: potency is the fitted concentration of half-maximal effect; % of control where 0% means no effect; nearly all actives have a fitted effect of over 50% in size
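Cell-based yeast growth screen: TDP-43 expression induced in galactose, inoculum OD600=0.02 after raffinose pregrowth to mid-log. Read-out BacTiter-Glo luminescence at 24 hr, 30 deg C; inhibition of toxicity seen as signal increase.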
LDHA inh: blocks human lactate dehydrogenase A; actives 0.15% (n = 480,000); activity change, % (values are at about 110 or 230 µM); P00338; purified LDHA, NADH/diaphorase-resazurin fluorescence; active compounds read low; in the data active = activity change below about -30%; inconclusive = mostly about -25% to -30%;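 note: plate controls were DMSO wells for no effect and wells without enzyme for full effect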
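Remaining NADH was detected by diaphorase (0.133 mg/mL) converting 37 µM resazurin to fluorescent resorufin, read at 0 and 20 minutes. The preceding 5-minute room-temperature reaction used 2 nM LDHA, 0.2 mM sodium pyruvate and 0.06 mM NADH at pH 7.4.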
PTHR1 ag: agonists of human PTHR1 parathyroid hormone receptor; Q03431; HEK293 GP2 PTHR1 cells, GloSensor cAMP luminescence, 1 h; Potency, µM (highest dose often 115 µM), for the others: at the top dose activation, actives largely listed as activators; actives 0.075% (n = 410,000); AID 743266; note: potency is the fitted concentration of half-maximal effect; nearly all actives have a fitted effect of over 55% in size
Target sequence (Q03431 whole entry, looked up): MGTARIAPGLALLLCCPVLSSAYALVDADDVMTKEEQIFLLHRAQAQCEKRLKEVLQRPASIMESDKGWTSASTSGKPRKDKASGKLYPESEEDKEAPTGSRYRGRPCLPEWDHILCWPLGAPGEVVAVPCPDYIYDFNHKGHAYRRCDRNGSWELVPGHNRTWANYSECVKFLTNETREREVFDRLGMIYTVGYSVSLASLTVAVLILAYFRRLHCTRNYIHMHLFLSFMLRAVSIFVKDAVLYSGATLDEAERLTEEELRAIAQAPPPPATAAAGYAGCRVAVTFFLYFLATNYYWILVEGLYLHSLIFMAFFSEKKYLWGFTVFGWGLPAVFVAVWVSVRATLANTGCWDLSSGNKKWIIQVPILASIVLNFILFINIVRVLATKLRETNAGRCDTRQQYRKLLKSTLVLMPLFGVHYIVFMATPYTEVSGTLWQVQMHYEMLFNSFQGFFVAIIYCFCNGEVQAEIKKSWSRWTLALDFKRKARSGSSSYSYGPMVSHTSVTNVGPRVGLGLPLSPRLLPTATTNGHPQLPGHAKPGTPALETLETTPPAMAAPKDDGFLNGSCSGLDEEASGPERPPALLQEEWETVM
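HEK-293-derived GP2 cells expressing PTHR1 and a GloSensor cAMP reporter, 3,000/well, plated overnight, given luciferin plus IBMX (each 0.5 mM as added) for 1 h at 37 °C, then compound for 1 h at 37 °C. Luminescence was read after 15 min at room temperature.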
* = called active by the depositor; i = inactive; ? = inconclusive; nt = no result given; ! = not confirmed by another sample; [ ] = another dose, or the depositor's remark. A selection: hits, their analogues and other compounds. The true share with any hit is near 1.9%. Unless noted, calls come from the whole dose curve; as a rule, active = well fitted curve in the direction sought with a large enough effect; inconclusive = small, poorly fitted or top-dose-only effect, or another doubt; inactive = no such curve, though single readings can be large; an effect the other way counts as inactive or inconclusive.

SMILES	Abeta yeast res	aSyn yeast inh	FUS yeast rescue	TDP43 rescue	LDHA inh	PTHR1 ag
CC(C)n1nccc1N(CC(=O)Nc1ccc(C#N)cc1)S(=O)(=O)c1ccccc1	nt	nt	nt	nt	12	nt
Clc1nc2c(-c3ccccc3)nnn2c2ccccc12	i	-16%	i	6.3µM*	-10	i
Cc1ccc(CC(=O)NCc2nc(-c3cccc(C)c3)no2)cc1	i	nt	i	18µM*	1	-12%
Cc1ccnc(NC(=O)CNC(=O)c2cccs2)c1	i	13%	i	-37%	-4	i
CCN(CC)c1ccc(-c2nn3c(-c4ccccc4Cl)nnc3s2)cc1	nt	nt	32µM*	nt	nt	nt
CC(=O)Nc1sc2c(c1C#N)CCCC2	i	0%	i	16%	-8	i
O=C(OCc1cccc(F)c1F)c1ccc(CN2CCCC2=O)cc1	nt	nt	nt	nt	6	nt
COc1ccccc1N1CCN(CCN(C(=O)c2ccc(F)cc2)c2ccccn2)CC1	i	14µM*!	i	18%	-3	i
CN(C)CCOc1ccc(C(C)(C)c2ccccc2)cc1	i	7%	i	11%	-38*	-16%
C=CCN1C(=O)/C(=C/c2ccc(O)c(OC)c2)S/C1=N/c1nccs1	i	13%	nt	22µM*	-2	0%
N#C/C(=C/c1cc(Br)ccc1OC(F)F)c1ccccn1	nt	nt	nt	nt	11	nt
CC(NC(=O)CNC(N)=O)c1cccc(C(F)(F)F)c1 (stereo not given)	nt	nt	nt	nt	0	nt
COC(=O)c1ccc2nc(-c3ccc(OC)c(OC)c3)c(Cc3ccc(C)cc3)n2c1	i	6%	i	22µM*	-3	3%
Cc1onc(-c2ccccc2Cl)c1C(=O)NCC1CCCO1 (stereo not given)	i	-5%	i	-13%	-11	5%
Cc1ccc(NC(=O)Cn2nc(C)c([N+](=O)[O-])c2C)cc1C	i	3%	i	nt	-7	i
O=C(Nc1ccc(Cl)c(C(F)(F)F)c1)c1c(-c2ccccc2)nc2n1CCS2(=O)=O	nt	nt	nt	nt	6	nt
CC(CNC(=O)c1cc(-c2ccccc2)n[nH]1)c1ccccc1 (stereo not given)	i	nt	i	35µM*	-5	i
COc1ccc(Cl)c2sc(N3CCN(C(=O)c4ccco4)CC3)nc12	i	17%	i	18µM*	-6	-6%
C[C@@H](C(=O)N1CCN(c2ccc(F)cc2)CC1)n1cnc2ccccc2c1=O	nt	nt	nt	nt	2	nt
CCCC(C)(C)NC(=O)CCc1ccc(OC)c(OC)c1	nt	nt	nt	nt	-3	nt
CC(C)(C)C(=O)N1CCN(Cc2ccco2)CC1	nt	nt	nt	nt	-9	nt
Fc1ccccc1NC(=S)NCCc1cccc(Cl)c1	22µM*	-1%	i	?	-1	-10%
O=C(NCCc1csc(-c2ccc(C(F)(F)F)cc2)n1)c1ccccc1Cl	i	nt	i	?	-6	-5%
Cc1ccc(C)c(-c2ccc(=O)n(Cc3ccc(F)cc3Cl)n2)c1	i	?	?	22µM*!	0	-11%
O=C(CC(O)CCc1ccccc1)c1ccc(O)cc1 (stereo not given)	?	-1%	i	10µM*	-3	-18%
SMILES	Abeta yeast res	aSyn yeast inh	FUS yeast rescue	TDP43 rescue	LDHA inh	PTHR1 ag
COC(=O)[C@]12C[C@H](CC(=O)NCc3ccccc3)C(=O)N(Cc3ccc(Cl)cc3Cl)C1=C[C@H](C(C)(C)C)O[C@@H]2C	nt	nt	i	nt	nt	nt
O=C(O)c1ccc(N/N=C/C(Br)=C/c2ccccc2)cc1	i	-30%	i	11µM*	-11	i
Brc1cccc[n+]1CCCC[n+]1ccccc1Br	nt	1%	nt	nt	-62*	nt
CCn1c(CN2c3ccccc3Sc3ccccc32)n[nH]c1=S	16µM*	21%	i	0%	-18	i
COc1ccc2cc(C(=O)/C=C/c3cccs3)ccc2c1	nt	nt	nt	nt	6	nt
Cc1ccnc(NC(=S)NC(=O)c2cccs2)c1	i	-7%	nt	16µM*	-1	-1%
COc1ccc(NC(=O)C2Cc3c(-c4ccc5c(c4)OCO5)ccnc3O2)cc1 (stereo not given)	i	15%	i	25µM*	-7	-48%
CS(=O)(=O)Nc1cccc(NC(=O)c2cccc3c(-c4ccc(F)c(F)c4)coc23)c1	i	0%	20µM*	10%	-6	?
Cc1noc(C)c1COC(=O)[C@H](C)NS(=O)(=O)c1ccc(Cl)c(Cl)c1	i	-1%	i	-3%	0	-3%[57.5 µM]
OC(c1ccc(Cl)cc1)c1ncc(-c2ccc(Oc3ccccc3)cc2)[nH]1 (stereo not given)	i	-1%	?	20µM*	-13	-20%
CC(Sc1nnc(N2CCOCC2)n1-c1cccc(F)c1)c1nnc(-c2cccs2)o1 (stereo not given)	nt	nt	nt	nt	13	nt
COc1ccc(NC(=O)COc2ncnc3ccccc23)cc1Cl	nt	nt	nt	nt	0	nt
CC(=O)c1ccc(N2CCN(C(=O)c3ccc4[nH]c(C)c(C)c4c3)CC2)cc1	i	7%	i	?	2	-92%
Cc1ccc(S(=O)(=O)Nc2ccc3c(c2)C(=O)N([C@@H](C)CO)C[C@@H](C)[C@@H](CN(C)C(=O)NC2CCCCC2)OCCCC[C@H](C)O3)cc1	i	1%	i	-7%	-2	-6%
CCc1nc(NC(CC)CO)c(C#N)c2c1CCCC2 (stereo not given)	nt	nt	nt	nt	-34*	nt
COc1ccc(S(=O)(=O)NCC(c2ccco2)S(=O)(=O)c2ccc(C)cc2)cc1F (stereo not given)	i	nt	i	?	-9	-24%
O=[N+]([O-])c1cc([N+](=O)[O-])c2c(=Nc3ccccc3)n(-c3ccccc3)n(O)c2c1	i	-7%	i	13µM*	16	-15%
Cc1ccccc1NC(=O)CCS(=O)(=O)c1ccc2c(c1)NC(=O)CS2	nt	nt	nt	nt	-5	nt
OC[C@@H]1CN(Cc2ccccc2)C[C@H](n2cnc3c(N4CCN(c5ccccc5)CC4)ncnc32)O1	i	27%	20µM*	17%	0	-2%
CCc1nc2ccc(C(=O)Nc3cccc(OC)c3)cn2c1N(C)CCCc1ccccc1	i	-34%	?	35µM*	-5	i
Cc1nn(-c2ccccc2)c(C)c1CN(C)S(=O)(=O)c1ccc(Cl)c(Cl)c1	nt	nt	nt	nt	1	nt
O=C1CC(c2ccc(F)cc2)CC2=C1C=Nc1ccccc1N2 (stereo not given)	i	-3%	i	22µM*	-2	-63%
CCc1ccc(C(NC(=O)C2CC2)c2cccc(F)c2)cc1 (stereo not given)	nt	nt	nt	nt	0	nt
CC(C)(C)c1cnnn1-c1ccc(C=O)cc1	i	8%	i	-16%	-6	-15%[57.5 µM]
COC(=O)c1cc(Cl)ccc1N	nt	nt	nt	nt	5	nt
O=C(CSc1c2c(nc3ccc(Cl)cc13)CCCC2)N1CCN(c2cccc(Cl)c2)CC1	i	nt	?	16µM*	0	-32%
